# Data published in PubChem BioAssay AID1851 (National Center for Advancing Translational Sciences (NCATS), 2009).
# The whole screen tested about 16,000 compounds, of which about 5,800 (36%) were called active. Inconclusive results (about 23%) are left out. The call rests on the fitted dose curve; in most records, active means well fitted curve in the direction sought with a large enough effect; inconclusive means small, poorly fitted or top-dose-only effect, or effect the other way; inactive means no such curve, though single readings can be large or run the other way. Some of the results follow.
# Biological target: Cytochrome P450 2C19 (Homo sapiens) (UniProt P33261)
# Sequence (P33261 whole entry, looked up): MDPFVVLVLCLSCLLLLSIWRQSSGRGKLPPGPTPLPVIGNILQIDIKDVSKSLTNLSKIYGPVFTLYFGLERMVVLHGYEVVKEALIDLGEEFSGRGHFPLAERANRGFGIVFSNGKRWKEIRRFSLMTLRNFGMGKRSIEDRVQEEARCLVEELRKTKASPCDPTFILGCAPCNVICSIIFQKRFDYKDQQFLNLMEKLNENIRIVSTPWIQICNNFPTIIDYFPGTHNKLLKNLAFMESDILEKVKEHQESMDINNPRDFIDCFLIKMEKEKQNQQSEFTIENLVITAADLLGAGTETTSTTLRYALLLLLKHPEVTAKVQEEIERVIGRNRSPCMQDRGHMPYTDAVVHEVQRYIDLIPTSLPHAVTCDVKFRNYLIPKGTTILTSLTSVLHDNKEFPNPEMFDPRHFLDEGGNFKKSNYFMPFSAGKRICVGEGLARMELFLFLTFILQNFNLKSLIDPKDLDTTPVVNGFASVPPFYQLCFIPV
# Assay: Cytochrome panel assay with activity outcomes
# Details: recombinant CYP, pro-luciferin dealkylation, luminescence, p450-cyp2c19; series mostly up to 57.1 µM
# On the % scale 0 is the no-effect control and ±100 the full control effect.
SMILES,"activity, negative = inhibition",AC50
Cc1[nH]c2c(C)ccc(C)c2c1CC(=O)O,–,0.316 µM (active)
O=C(Nc1ccccc1C(=O)Nc1ccc2c(c1)OCO2)c1ccco1,–,3.16 µM (active)
O=C(c1cc(-c2ccc(Cl)cc2Cl)on1)N1CCN(C(=O)c2ccco2)CC1,–,3.16 µM (active)
O=c1c(-c2cccs2)nc2cncnc2n1Cc1ccccc1,–,1 µM (active)
CCOC(=O)C(=CNc1cccc(C)c1C)C(=O)OCC,–,inactive
O=C(NCc1ccco1)C(c1ccccc1)N(C(=O)Cc1cccs1)c1ccccc1F (stereo not given),–,3.16 µM (active)
O=c1c2ccccc2nnn1CSc1nnc(COc2ccc(Cl)cc2)n1Cc1ccco1,–,14.1 µM (active)
N#Cc1c(-c2ccccc2)cc(C2CC2)nc1SCC(=O)c1cccs1,–,inactive
CO[C@@H]1COC(=O)C/C=C\[C@H](C)[C@H](OC)COC(=O)[C@H]2CCCN2C(=O)C/C=C\[C@H]1C,3.47% [at 11.4 µM] (inactive),–
CS(=O)(=O)c1ccc(/C=N\NC(N)=S)cc1,-0.291% [at 11.4 µM] (inactive),–
Cc1noc(C)c1-c1nccc(-n2ccnc2)n1,–,3.98 µM (active)
COCC(=O)N1CCC2(CCN(Cc3ccncc3)CC2)CC1,–,0.0251 µM (active)
O=C(NCC(c1cccnc1)N1CCOCC1)Nc1ccccc1 (stereo not given),–,17.8 µM (active)
CSc1ccc(CNc2ccc(C)c(C)c2)cc1,–,0.0316 µM (active)
FC(F)(F)c1ccccc1-c1cncnc1NCc1cccnc1,–,2.51 µM (active)
Cc1ccccc1OCC(=O)Nc1sc(C(=O)Nc2cccc(C)c2C)c(C)c1C#N,–,inactive
Cc1cc(NC(=O)CCCC(=O)OCC(F)(F)C(F)F)cc(C)c1C(=O)O,–,inactive
NCC[C@H](O)C(=O)N[C@H]1C[C@@H](N)[C@@H](O[C@H]2O[C@@H](CN)[C@@H](O)[C@@H](O)[C@@H]2O)[C@@H](O)[C@@H]1O[C@H]1O[C@@H](CO)[C@@H](O)[C@@H](N)[C@@H]1O,–,inactive
CC(C)(C)n1nnnc1C(c1cccnc1)N(Cc1ccccc1)Cc1ccco1 (stereo not given),–,11.2 µM (active)
Cc1ccc(OCCCC(=O)NCc2ccco2)cc1,–,10 µM (active)
O=C1c2cccnc2C(=O)N1Cc1ccc(F)cc1,–,8.91 µM (active)
COC(=O)[C@H]1C[C@@H]1[C@H](NC(=O)c1cc(C)on1)c1ccccc1,–,20 µM (active)
C[C@@H]1O[C@H](O[C@@H]2[C@@H](Oc3cc(O)c4c(c3)O[C@H](c3ccc(O)cc3)CC4=O)O[C@@H](CO)[C@@H](O)[C@H]2O)[C@@H](O)[C@H](O)[C@@H]1O,-34.9% [at 25.6 µM] (inactive),–
CO[C@H]1C=CO[C@]2(C)Oc3c(C)c(O)c4c(O)c(c5c(c4c3C2=O)NC2(CCN(CC(C)C)CC2)N=5)=NC(=O)C(C)=CC=C[C@@H](C)[C@@H](O)[C@@H](C)[C@@H](O)[C@@H](C)[C@@H](OC(C)=O)[C@@H]1C,–,inactive

SMILES,"activity, negative = inhibition",AC50
c1ccc2cc(-c3csnn3)ccc2c1,–,3.98 µM (active)
CCn1cc(C(=O)O)c(=O)c2cc(F)c(N3CCN[C@@H](C)C3)c(F)c21,–,inactive
CO[C@H]1C[C@@H]2C[C@H](O)C[C@@H](CC(=O)O[C@@H](/C=C\CC(C)C)C[C@@H]3CC[C@H](C)[C@@H](C1)O3)O2,2.79% [at 11.4 µM] (inactive),–
Cc1ccc(/C=N/NC(=O)CSc2nc3nc(C)cc(C)n3n2)cc1,–,inactive
C[C@@](N)(C(=O)O)c1ccc(S(=O)(=O)O)cc1,–,inactive
NCC[C@H](N)C(=O)O,-4.53% [at 11.4 µM] (inactive),–
COc1ccc(-c2coc3cc4oc(=O)cc(C)c4cc23)cc1F,–,3.55 µM (active)
COc1ccccc1N1CCN(CCCCNC(=O)c2ccc(-c3ccc(C(C)=O)cc3)cc2)CC1,–,15.8 µM (active)
Cc1cccc(NS(=O)(=O)c2c(C)n[nH]c2C)c1,–,7.08 µM (active)
CN(C)CCO[C@](C)(c1ccccc1)c1ccccn1,–,inactive
CC1(C)Cc2c(sc3nc(-c4ccccc4)n(N)c(=O)c23)CO1,–,25.1 µM (active)
CCc1cc2c(nc1CC)CCN(CC/C(C)=N/O[C@@H](C)c1cn([C@@H]3COC[C@@H]3O)nn1)C2,14.6% [at 11.4 µM] (inactive),–
COc1ccc(-c2nc3cnc(Nc4cccc(OC)c4)nc3n(CCC#N)c2=O)cc1,–,inactive
COc1ccc(Oc2ncc3ncc(=O)n(CCc4ccccc4)c3n2)cc1,–,inactive
O=C(O)c1cc(=O)cc(C(=O)O)[nH]1,–,inactive
Cc1noc(C)c1-c1nccc(NCCN2CCOCC2)n1,–,inactive
O=C(Nc1ccccc1)N1CCC2(CC1)CCN(C(=O)c1cnccn1)CC2,–,inactive
CCn1c(=O)cc(SCC(=O)N2CCN(C(=O)c3ccco3)CC2)c2ccccc21,–,inactive
CNCCNS(=O)(=O)c1cccc2cnccc12,–,inactive
Cc1n[nH]c(=O)[nH]c1=O,–,inactive
CCn1c(C)c(/C=N/Nc2nc3ccccc3s2)c2ccccc21,–,3.16 µM (active)
CCOC(=O)c1ccc(NC(=O)CC2NCCNC2=O)cc1 (stereo not given),–,inactive
FC(F)(F)c1ccccc1-c1nccc(N2CCNCC2)n1,–,inactive
O=[N+]([O-])c1ccc2nc(-c3ccccc3)n(OCc3ccc(Cl)cc3)c2c1,–,1.58 µM (active)

SMILES,"activity, negative = inhibition",AC50
CC1(C)S[C@@H]2[C@H](NC(=O)[C@H](C(=O)O)c3ccsc3)C(=O)N2[C@H]1C(=O)O,–,inactive
NC(N)=Nc1nc2ccc([N+](=O)[O-])cc2[nH]1,-5.76% [at 11.4 µM] (inactive),–
CCS(=O)(=O)c1ccc(C(=O)Nc2ccccc2)c(Cl)c1Cl,–,11.2 µM (active)
N#Cc1ccc(CN2CCC3(CC2)CCN(C(=O)c2cc(C(F)(F)F)cc(C(F)(F)F)c2)CC3)cc1,–,inactive
CCN(CCCNC(=O)CC(C(=O)N1CCc2ccccc21)n1ccnc1)c1ccccc1 (stereo not given),–,0.562 µM (active)
CCC/C=C(\CCC)C(NP(=O)(c1ccccc1)c1ccccc1)c1ccc(-c2ccccc2)cc1 (stereo not given),–,7.94 µM (active)
Cc1nc(SCC(=O)Nc2ccc(N3CCOCC3)cc2)nc(C)c1C,–,25.1 µM (active)
Cn1c(SCc2nnc(-c3ccc(F)cc3)o2)nnc1C1COc2ccccc2O1 (stereo not given),–,17.8 µM (active)
NC(=O)C[C@H](NC(=O)Cc1ccc(O)cc1O)C(=O)O,–,inactive
Cc1ccc(NC(=S)N2CCN(C3CCCCC3)CC2)cc1,–,6.31 µM (active)
CSc1nnc(-c2sccc2OCc2ccccc2)n1C,–,17.8 µM (active)
COc1cc(C(=O)Nc2cc(C(F)(F)F)ccc2Cl)cc(OC)c1OC,–,22.4 µM (active)
NS(=O)(=O)c1ccc(N=C2C(=O)Nc3ccccc32)cc1,-2.67% [at 11.4 µM] (inactive),–
CN1C(=O)CC[C@@H]1c1cccnc1,–,inactive
NC(=S)N/N=C/c1ccccc1OCc1cccc(Cl)c1,–,2.24 µM (active)
Cc1ccc(C(C)C)n1C(=O)OC(C)(C)C,4.81% [at 11.4 µM] (inactive),–
CC(C)n1nnnc1SCC(=O)NCc1ccc2c(c1)OCO2,–,5.01 µM (active)
CN1CCN(c2ncc3nc(-c4cn(C)c5ccccc45)c(=O)n(CCc4ccccc4)c3n2)CC1,–,inactive
Cc1cccc(C)c1OCC(O)CNC(C)(C)C (stereo not given),–,inactive
CC1(C)CO[C@H](CC(=O)O)CN1,–,5.01 µM (active)
COc1ncc2nc(-c3ccc(Cl)cc3)c(=O)n(C)c2n1,–,inactive
C=CCn1c(C)cc(C(=O)CN2C(=O)c3ccccc3C2=O)c1C,–,3.98 µM (active)
CC(C)CN1CCC2(CC1)CCN(C(=O)c1csnn1)CC2,–,inactive
O=C(O)C(=O)/C=C(\O)c1ccc(Br)cc1,29% [at 11.4 µM] (inactive),–

SMILES,"activity, negative = inhibition",AC50
CCn1c(CC(=O)Nc2ccc(C)cc2)nnc1SCC(=O)NCCc1ccccc1,–,22.4 µM (active)
C[C@@H]1CCc2cc(F)cc3c(=O)c(C(=O)O)cn1c23,–,inactive
Cc1nc2c(OCc3ccccc3)cccn2c1CC#N,–,inactive
COC(=O)[C@@H]1C[C@H]1[C@@H](NC(=O)c1cccnc1)c1ccccc1,–,inactive
O=C1[C@H]2[C@H]3[C@H](O)[C@H](O)C/C(=N/OC[C@@H](O)COCc4ccco4)[C@@H]3CC[C@@H]2C(=O)N1Cc1ccc2c(c1)OCO2,-24.6% [at 11.4 µM] (inactive),–
CN1[C@@H]2CC[C@H]1CC(OC(c1ccccc1)c1ccccc1)C2 (stereo not given in full),–,inactive
Cc1ccccc1NC(=O)CN1CCC(n2nnc3ccccc32)CC1,–,17.8 µM (active)
CCOC(=O)c1c(NC(=O)Cn2cc([N+](=O)[O-])cn2)sc2c1CCC2,–,2 µM (active)
COc1ccc(S(=O)(=O)Nc2cccc(Cl)c2)cc1OC,–,0.631 µM (active)
O=C(NC1CCN(Cc2ccccc2)CC1)c1ccc(I)cc1,–,15.8 µM (active)
COc1cccc(Cn2c(=O)c(CCc3ccccc3)nc3cnc(OC)nc32)c1,–,15.8 µM (active)
O=c1cc(-c2ccccc2)[nH]n1-c1ccc([N+](=O)[O-])cc1,–,8.91 µM (active)
O=C(CO)N/N=C/c1ccccc1F,–,inactive
O=C(CN1CCN(C2CCCCC2)CC1)NCCC1=CCCCC1,–,inactive
O=c1c(-c2cccc(Cl)c2)nc2cncnc2n1Cc1ccccc1Cl,–,5.01 µM (active)
CC1CSc2nc3sc4c(c3c(=O)n21)CCCC4 (stereo not given),–,15.8 µM (active)
CC(C)SC(=N)N,–,inactive
Cc1nn(Cc2c(F)c(F)c(F)c(F)c2F)c(C)c1NC(=O)c1c(-c2ccccc2)nn(-c2ccccc2)c1C,–,2.24 µM (active)
Cc1cccc(C)c1NC(=S)NC(=O)CCc1ccccc1,–,3.55 µM (active)
O=C1NCC2(CCN(CCc3ccccc3)CC2)O1,–,inactive
COC(=O)c1sccc1-c1ccc(C(=O)Nc2cccc(Cl)c2)o1,–,3.16 µM (active)
CCCCCN(CCCCC)C(=O)[C@H](CCC(=O)O)NC(=O)c1ccc(Cl)c(Cl)c1,–,inactive
CS(=O)(=O)N(CC(=O)Nc1cccc(F)c1)c1cccc([N+](=O)[O-])c1,–,7.94 µM (active)
